# PubChem BioAssay (NCI)
# Values joined by “and” are separate entries in the source; they are usually repeats but may differ in a detail not shown here. Equal entries are not always repeated. About 79,000 compounds went through this panel and 15% of them were active in at least one assay; those are over-represented in the sample as a whole. A number with no mark means an inactive call. Active and inactive are the calls of the source. No stated cut-off is given here; in the data, active means growth inhibition above about 70%; inactive means the rest. Where a SMILES comes first, the peptide text is derived from it. [ ]: non-standard residue; d: D form. The star is where a group is joined. ξ: configuration not given here. ξNMe2Val = CC(C)C(C(=O)*)N(C)C; NMeV = CN[CH](C(=O)O)C(C)C; NHBn = c1ccc(CN*)cc1
# Assays:
# [1] = NCI Yeast Anticancer Drug Screen. Data for the rad50 strain (AID 155);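 further: 0% = growth of vehicle-only cultures of the same strain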; conditions: S. cerevisiae rad50 strain growth inhibition; at 50.0 µM; active compounds read high
# Procedure, shortened: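 Genetically altered yeast (DNA repair pathway); compound treatment; growth inhibition vs vehicle ctrl.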
# [2] = NCI Yeast Anticancer Drug Screen. Data for the mec2-1 strain (AID 157); conditions: S. cerevisiae mec2-1 strain, at 50.0 µM, active compounds read high
# Procedure, shortened: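 Each compound was tested on mec2-1 yeast, a strain altered in DNA damage repair or cell cycle control. Growth inhibition is reported relative to vehicle.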
# [3] = NCI Yeast Anticancer Drug Screen. Data for the sgs1 mgt1 strain (AID 161);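 further: 0% = growth of cultures given vehicle only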; conditions: S. cerevisiae sgs1 mgt1 strain, at 50.0 µM, active compounds read high
# Procedure, shortened: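 Mutant yeast exposed to compound; growth scored against vehicle-only wells.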
# [4] = NCI Yeast Anticancer Drug Screen. Data for the cln2 rad14 strain (AID 165);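 further: 0% = growth equal to vehicle treated cultures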; conditions: S. cerevisiae cln2 rad14 strain, at 50.0 µM, active compounds read high
# Procedure, shortened: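 Test compounds were added to cln2 rad14 yeast cultures; inhibition of growth was then determined by comparison with vehicle treatment.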
# [5] = NCI Yeast Anticancer Drug Screen. Data for the bub3 strain (AID 167); conditions: S. cerevisiae bub3 mutant strain, at 50.0 µM, active compounds read high
# Procedure, shortened: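 Yeast carrying a defined mutation is treated with each compound, and growth is compared with that of vehicle-exposed cells to give inhibition.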
# [6] = NCI Yeast Anticancer Drug Screen. Data for the mlh1 rad18 strain (AID 175); conditions: S. cerevisiae mlh1 rad18 strain growth inhibition; at 50.0 µM; active compounds read high
# Procedure, shortened: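 Inhibition values reflect reduced growth of mutant yeast versus vehicle-treated controls following compound exposure; the mutations affect DNA damage repair.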
Compound,growth inhibition [1],growth inhibition [2],growth inhibition [3],growth inhibition [4],growth inhibition [5],growth inhibition [6]
NC(CNC(=O)CBr)C(=O)O (configuration not stated),6.9%,18.1%,-3.25%,8.9%,-4.1%,-35.2%
Cc1cccc[c]1[Sb](=[O])([OH])[OH],6.6%,-10.2%,-15.9%,-7.35%,-17.2%,-2.7%
O=[N+]([O-])CCCl,3.8%,2.1%,-3.4%,3.9%,3.95%,-3.9%
N#Cc1ccccc1Cl,8.05%,-8.4%,5.45%,20.7%,24.2%,40%
O=C1CC(c2ccccc2)n2cccc21 (configuration not stated),8.1%,2.2%,4.85%,24.8%,-8.95%,-27.8%
O=C(c1ccccc1)C1C(c2ccccc2)N1Cc1ccccc1 (configuration not stated),0.35%,12.2%,10.2%,6.15%,9.65%,-2.9%
CC(C)CCON=C(N)N,-23.8%,-2.25%,-13.7%,-40%,-5.6%,2.55%
CNC(=O)c1cc(N(CCCl)CCCl)c([N+](=O)[O-])cc1[N+](=O)[O-],-3.15%,-17.5%,-6.05%,10%,-3.15%,19.4%
O=S1(=O)N2CN3CCN(C2)CN1C3,36.5%,40.4%,31.4%,-25.3%,12.1%,34%
O=NN1CCCC1C(=O)O (configuration not stated),-10.8% and 0.75%,-16.6% and -11.8%,-14.2% and -12%,10.1% and 3.9%,3.45% and 1.65%,-14% and -2.15%
CC(=O)CC(C)=O.[Cl][Sb]1([Cl])[CH2]CC[CH2]1,-22.4%,-11.8%,-17.1%,-0.75%,1.25%,5.55%
CC(C)C(NC(=O)C(C(C)C)N(C)C)C(=O)N(C)C(C(=O)N1CCCC1C(=O)N1CCCC1C(=O)NCc1ccccc1)C(C)C (configuration not stated) (ξNMe2Val-V[NMeV]PP-NHBn; configuration not given here),-18.3%,-17.7%,-22.9%,12%,3.55%,-47%
Cc1c(OCC(=O)N/N=C/c2ccc(N(CCCl)CCCl)cc2)ccc2c(=O)c3ccccc3oc12,-1.95%,-10.3%,-3.15%,-15.5%,13.8%,-8.35%
C[Si](C)(OC(=O)N(CCCl)CCCl)O[Si](C)(C)OC(=O)N(CCCl)CCCl,14.8%,1.05%,-33.6%,-11.4%,-31%,-45.6%
C=C(C)C1(CC)C(=O)NC(=O)N(C)C1=O (configuration not stated),11.8% and -4.5%,7.5% and 9.4%,-1.25% and -7.5%,10.2% and -11.2%,3.65% and 1.5%,-7.95% and -13.1%
NCC#CCNCCCN1CC1,8.2%,47.2%,-9.4%,16.9%,-1.55%,-41.5%
CC1CCC2[S][Sn]3([NH]C2C1)[NH]C1CC(C)CCC1[S]3 (configuration not stated),97% (active),96.5% (active),99.1% (active),95.8% (active),98.2% (active),96.5% (active)
CC[N+]1(CC)CC[N+](CC)(CC)CC1,22.9%,-49%,25.8%,-9.05%,-0.9%,16.4%
CC12CCC3C(CC=C4CC(=O)CCC43CCO)C1CCC2Oc1ccccc1 (configuration not stated),5.3%,-11.9%,-2.45%,16.4%,23.7%,13.3%

Compound,growth inhibition [1],growth inhibition [2],growth inhibition [3],growth inhibition [4],growth inhibition [5],growth inhibition [6]
CC1(C)SC2C(NC(=O)COc3ccccc3)C(=O)N2C1C(=O)O (configuration not stated) (tested in a mixture with another compound),-3.75%,8.1%,2.3%,-24.4%,-2.15%,10%
CC(N)C(=O)O (configuration not stated),17.9% and -7.45%,-43.1% and -5.4%,8.7% and -25.4%,5.8% and 12.2%,7.65% and -26.8%,8.2% and -9.2%
CC(C(=O)O)C(Br)C(=O)O (configuration not stated),-9%,-8.7%,1.7%,3.55%,5.85%,9.7%
CS[P+]1(C)C=C(N2CCOCC2)CC1 (configuration not stated),37.4%,15.2%,0.6%,-8%,8.8%,10.3%
N.N.N.N.O=S(=O)([O-])[O-].[Co+3].[OH3+].[OH3+],2.25%,-0.6%,-22.5%,26.1%,-4.7%,-0.15%
CN(C1CCCCC1)C1CCCCC1,-7.75%,-2.05%,-6.65%,-9.85%,6.6%,-8.3%
CN1CCC(C(O)(c2ccccc2)c2ccccc2)CC1,-1.95%,-11.3%,12.3%,-39.1%,-6.45%,-25.4%
N#CC(C#N)/C=C/[Se]c1ccccc1,14.2%,1.65%,2.1%,26.8%,0.35%,3.6%
C/C(=N\N=C(N)N)C(CN1CCCCC1)C(c1ccccc1)c1c(O)c2ccccc2oc1=O (configuration not stated),13.7%,-2.6%,10.6%,24.4%,28.9%,16.9%
CC(Cl)C(=O)OC(C)(C)Cl (configuration not stated),19.9%,25.7%,11.7%,11.1%,17%,3.05%
O=C1NC(=S)NC(=O)C1=Cc1ccc(-c2ccccc2)cc1,33.1%,-12%,16.7%,15.6%,13.3%,15.3%
CC(CN1CCCCCC1)C(C#N)(c1ccccc1)c1ccccc1 (configuration not stated),7.4%,13.2%,25.4%,49.5%,46%,10.3%
CCCNC(Cc1ccccc1)c1ccccc1 (configuration not stated),-7.95%,-9.25%,3.4%,-10.1%,-0.7%,-1%
COc1ccc2c(c1O)C1=CC(=O)CCC13CCN(C)C3C2 (configuration not stated),-5.6% and 4.1%,-6.65% and -22.6%,8.05% and 18.8%,3% and 8.05%,8.1% and 2.4%,1.4% and 0.55%
COC(=O)c1nc(-c2ccc3c(n2)C(=O)C(N)=C(OC)C3=O)c(N)c(-c2ccc(OC)c(OC)c2O)c1C,58%,7.25%,36.1%,26.2%,23.2%,47.5%
CCOP1(=S)NNP(=S)(OCC)NN1 (configuration not stated),-2.75%,-11.5%,-3.75%,18.4%,10.2%,8.85%
O=C1NC(=O)C2(OC3c4ccccc4C=CN3C3=C2C(=O)CCC3)C(=O)N1 (configuration not stated),11.5%,1.8%,-6.1%,52.4%,10.1%,7.4%
COC1/C=C/C=C(/C)Cc2cc(O)c(Cl)c(c2)N(C)C(=O)CC(OC(=O)C(C)C)C2(C)OC2C(C)C2CC1(O)NC(=O)O2 (configuration not stated),-9.05%,-11.2%,-15.8%,-9.15%,-6.2%,-53%
